Laboratory results: PubChem BioAssay (Tox21)
Records with an inconclusive call do not appear. Where a call stands in place of a potency, no number is given. A number with no mark means an inactive call. The source made the active and inactive calls. Calls follow the shape of the full dose curve.

molecular target: Acetylcholinesterase (Homo sapiens) (UniProt P22303); experiment: Acetylcholinesterase (AChE) small molecule antagonists: colormetric cell-based qHTS assay (AID 1347395); conditions: SH-SY5Y cells AChE activity, colorimetric (Ellman); series mostly up to 115 µM; also: nearly all actives have a fitted effect of over 30% in size
Method in brief: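 In this cell-based qHTS, attached SH-SY5Y cells were treated with test chemicals for 30 min, after which acetylthiocholine hydrolysis was followed by DTNB colour development over 90 min at 37 C.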
Potency is read from the fitted curve at half-maximal effect.

Sequence of Acetylcholinesterase (Homo sapiens) (P22303 whole entry, looked up): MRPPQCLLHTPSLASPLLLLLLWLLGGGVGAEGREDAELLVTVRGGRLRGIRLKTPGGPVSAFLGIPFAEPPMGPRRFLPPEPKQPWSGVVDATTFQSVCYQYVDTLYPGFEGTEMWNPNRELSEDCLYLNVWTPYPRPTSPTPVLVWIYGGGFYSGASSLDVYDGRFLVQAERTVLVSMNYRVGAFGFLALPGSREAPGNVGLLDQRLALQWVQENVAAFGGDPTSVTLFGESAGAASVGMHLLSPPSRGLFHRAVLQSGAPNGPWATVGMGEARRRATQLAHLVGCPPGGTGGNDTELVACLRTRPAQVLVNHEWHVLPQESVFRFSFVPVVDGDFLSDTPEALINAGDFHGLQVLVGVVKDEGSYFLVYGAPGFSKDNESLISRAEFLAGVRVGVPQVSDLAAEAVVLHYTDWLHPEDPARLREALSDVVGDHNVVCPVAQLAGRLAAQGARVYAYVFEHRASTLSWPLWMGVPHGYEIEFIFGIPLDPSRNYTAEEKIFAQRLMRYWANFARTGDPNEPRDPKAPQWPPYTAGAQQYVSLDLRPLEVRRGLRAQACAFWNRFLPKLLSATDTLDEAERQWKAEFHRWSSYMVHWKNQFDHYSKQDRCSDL

| SMILES | Potency | activity, negative = inhibition |
| --- | --- | --- |
| C=C(C)C(=O)OCCOCC | inactive |  |
| CCCCCCCCCCCCCC(=O)OCC(O)CO (centres undefined) | inactive |  |
| O=C[C@H](O)[C@@H](O)[C@H](O)[C@H](O)CO | inactive |  |
| NC1CCN(c2nc3c(cc2F)c(=O)c(C(=O)O)cn3-c2ccc(F)cc2F)C1 (centres undefined) | inactive |  |
| CCN(CC)CCCC(C)Nc1ccnc2cc(Cl)ccc12 (centres undefined) | 9.52 µM (active) |  |
| C=CCON/C(CCC)=C1\C(=O)CC(C)(C)C(C(=O)OC)=C1O | inactive |  |
| CCCCN | inactive |  |
| CN1CCCC(n2nc(Cc3ccc(Cl)cc3)c3ccccc3c2=O)CC1 (centres undefined) | 17.4 µM (active) |  |
| CNC(=S)NC | inactive |  |
| COC(=O)CCSCCC(=O)OC | inactive |  |
| CCCCCOC(=O)CCCC | inactive |  |
| CCOC(=O)[C@@](C)(N)Cc1ccc(O)c(O)c1 | inactive |  |
| Cc1cnc(NS(=O)(=O)c2ccc(N)cc2)nc1 | inactive |  |
| CCCCOc1ccc(CC(=O)NO)cc1 | inactive |  |
| C=CCCCCCCCCCCC |  | -0.0098% [at 10.5 µM] |
| Clc1cc(Cl)c2c(c1)N=C1CCCCCN1C2 | 0.776 µM (active) |  |
| CC(=O)C1CCCCC1=O (centres undefined) | inactive |  |
| Cc1cccc(N(C)C(=S)Oc2ccc3c(c2)CCC3)c1 | inactive |  |
| COc1ccccc1NC(=O)c1cc2ccccc2cc1O | inactive |  |
| CC(C)(C)c1ccc(OCC2CO2)cc1 (centres undefined) | inactive |  |

| SMILES | Potency | activity, negative = inhibition |
| --- | --- | --- |
| O=C(Nc1ccc(Cl)cc1)Nc1ccc(Cl)c(C(F)(F)F)c1 | inactive |  |
| CCC(C)(C)C1CCC(=O)CC1 | inactive |  |
| COC(=O)[C@]1(C)CCC[C@@]2(C)[C@H]1CC=C1C=C(C(C)C)CC[C@@H]12 | inactive |  |
| CC(=O)O[C@@H]1C[C@@H]2CC[C@@]1(C)C2(C)C | inactive |  |
| Cc1ccc(OC(=O)c2ccccc2O)cc1 | inactive |  |
| O=Cc1ccc(F)c(Br)c1 | inactive |  |
| CC(C)(C)C1(CCc2ccc(Cl)cc2)CO1 (centres undefined) | inactive |  |
| CCC1(C)NC(=O)NC1=O (centres undefined) | inactive |  |
| Cc1cccn2c(=O)c(-c3nnn[nH]3)cnc12 |  | -0.311% [at 23.6 µM] |
| CCCN(CCC)c1c([N+](=O)[O-])cc(C(F)(F)F)c(N)c1[N+](=O)[O-] | inactive |  |
| O=C(Nc1cccc([N+](=O)[O-])c1)c1cc2ccccc2cc1O | inactive |  |
| c1ccc(CCCc2ccccn2)cc1 | inactive |  |
| CCCCCCCCOC(=O)CCCCCCCCC(=O)OCCCCCCCC | inactive |  |
| NCC1(Cc2noc(=O)[nH]2)CCCCC1 | inactive |  |
| COCCOC(=O)C1=C(C)NC(C)=C(C(=O)OC/C=C/c2ccccc2)C1c1cccc([N+](=O)[O-])c1 (centres undefined) | inactive |  |
| [O]=[Mo](=[O])=[O] |  | 2.74% [at 23.6 µM] |
| O=C(O)c1c(O)c(-c2ccccc2)nc2ccccc12 | inactive |  |
| CCN(CC)c1cccc(C)c1 | inactive |  |
| Clc1cc(Cl)c(Cl)nc1Cl | inactive |  |
